In the library only some 3.5% were active in any assay of this set; here they are far more common.
FBW7 act = activators of human E3 ligase FBW7. Q969H0. AlphaScreen FBW7–phospho-cyclin E peptide binding, activator screen. normalized activity (activation), % at 26.1 µM. 650,000 compounds, 0.13% hits; in the data active means normalized activity above about 1.9%;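 further: purified mutant Fbw7 with reduced substrate affinity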
Target sequence (Q969H0 whole entry, looked up): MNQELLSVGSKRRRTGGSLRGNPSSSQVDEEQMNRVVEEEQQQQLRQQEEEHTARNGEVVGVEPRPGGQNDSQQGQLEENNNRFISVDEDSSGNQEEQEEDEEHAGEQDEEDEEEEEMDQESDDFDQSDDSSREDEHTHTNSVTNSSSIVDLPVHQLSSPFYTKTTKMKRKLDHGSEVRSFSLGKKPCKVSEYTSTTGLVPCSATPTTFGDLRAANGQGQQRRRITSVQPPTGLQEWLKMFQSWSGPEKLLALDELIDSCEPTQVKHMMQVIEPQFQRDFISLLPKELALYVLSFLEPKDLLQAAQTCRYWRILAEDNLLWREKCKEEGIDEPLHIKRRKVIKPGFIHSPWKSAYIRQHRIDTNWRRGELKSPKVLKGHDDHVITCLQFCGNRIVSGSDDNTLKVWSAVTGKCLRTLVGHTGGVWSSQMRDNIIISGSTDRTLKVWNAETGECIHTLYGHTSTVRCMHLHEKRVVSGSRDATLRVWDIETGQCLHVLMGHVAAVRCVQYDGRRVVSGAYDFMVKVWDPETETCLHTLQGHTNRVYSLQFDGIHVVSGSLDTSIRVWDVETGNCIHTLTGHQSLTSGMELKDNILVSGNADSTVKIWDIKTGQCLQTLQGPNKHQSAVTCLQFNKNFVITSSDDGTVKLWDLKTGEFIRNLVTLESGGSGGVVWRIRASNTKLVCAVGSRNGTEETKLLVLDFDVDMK
MITF primary = blocks human microphthalmia-associated transcription factor; O75030; 650,000 compounds, 0.91% hits; AlphaScreen MITF homodimerization, bead proximity signal; inhibition, % at 2.6 µM; in the data active means inhibition above about 50%;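 further: 0% = vehicle wells with protein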
TEAD-YAP inh = TEAD-YAP interaction inhibition | HEK-TIYL cells, TEAD-Gal4/YAP UAS-luciferase luminescence | inhibition, % at 9.12 µM | 640,000 compounds, 1.4% hits | AID 1259422; in the data active means inhibition above about 32%;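 further: 0% = median of test compound wells and 100% = reference inhibitor wells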
GPR151 activ = activates the human receptor GPR151; Q8TDV0; PathHunter beta-arrestin GPR151 cells, luminescence; activation, % at 11.2 µM; 650,000 compounds, 1% hits; AID 1508602; in the data active means activation above about 4.9%;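 further: 0% = median of compound wells and 100% = cells with positive control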
GPR151 conf act = human GPR151 activation, confirmation screen. shares compounds with GPR151 activ. GPR151 PathHunter beta-arrestin cells, luminescence, 90 min; % of EA-reagent control over plate median. activation, % at 11.2 µM. 6,700 tested, under 10 active. AID 1508609;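 active means mean percent activation across replicates above the confirmation screen cutoff of 4.91%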
GPR119 ag = GPR119 activation, counter-screen for GPR151 activators | shares compounds with GPR151 activ | GPR119 PathHunter beta-arrestin cells, luminescence, 90 min; 0 = compound-well median, 100 = enzyme-acceptor control | activation, % at 11.2 µM | 6,700 compounds, 0.3% hits | AID 1508611;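 active means mean percent activation in the counterscreen above 29.09%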;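 further: counterscreen on off-target GPR119 to flag nonselective hits from the GPR151 activator screen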
* = called active by the depositor; · = not tested or not shown.

SMILES	FBW7 act	MITF primary	TEAD-YAP inh	GPR151 activ	GPR151 conf act	GPR119 ag
COc1cccc2cc(-c3ccc4c(c3)OCO4)c(=O)oc12	0	-11	-52	5.2*	-1	-12
Cc1cccc(N(CC(N)=O)C2SC(=O)N(Cc3cccc(C(=O)O)c3)C2=O)c1 (configuration not stated)	1	13	-3	11*	0	-7
CCOC(=O)c1c(C)[nH]c(C(=O)COC(=O)CCc2ccc(OC)cc2)c1C	0	3	-11	1	·	·
CC(C)N1CCN(Cc2cccc(OCCO)c2)CC1CCO (configuration not stated)	0	-10	0	-1	·	·
Cc1cc(=O)[nH]c(SCc2cccc(Oc3ccccc3)c2)n1	0	-7	-2	0	·	·
COc1ccc(N2C(=O)C3CCCN3C2c2ccccc2OC)cc1 (configuration not stated)	0	-13	-7	6.1*	0	-8
CN(C(=O)c1cccs1)C(Cc1ccccc1F)C1CCN(CCO)CC1 (configuration not stated)	0	10	10	-1	·	·
O=c1[nH]c(N2CCCCC2)nc2c1CCN(CC1CCC=CO1)C2 (configuration not stated)	0	-8	-4	0	·	·
O=C(NC(=O)c1ccc(Cn2cc(C(F)(F)F)ccc2=O)cc1)Nc1cccnc1	0	-8	0	5.2*	-1	-11
N#CCCN1CCN(c2ccc(F)cc2[N+](=O)[O-])CC1	0	13	9	5.3*	3	-11
O=S(=O)(Nc1nc2ccc(S(=O)(=O)N3CCCCC3)cc2s1)c1ccccc1	0	19	3	5.3*	-1	-9
CC1Sc2cc(S(=O)(=O)CCC(=O)NC3CCCC(C)C3C)ccc2NC1=O (configuration not stated)	0	-2	15	5.1*	1	8
CCN(CC)c1nc(NCCCN2CCCC2=O)nc(NCc2nc3ccccc3[nH]2)n1	0	0	-1	6.9*	-1	1
O=C(CSc1nc2ccccc2c(=O)n1NC(=O)Cc1ccccc1)NCC1CCCO1 (configuration not stated)	0	3	-1	0	·	·
CCSc1n[nH]c(-c2ccncc2)n1	0	-1	5	1	·	·
COC(=O)Cn1c(=O)c2c(nc3n(-c4cccc(Cl)c4C)c(C)cn23)n(C)c1=O	0	2	-4	0	·	·
Cc1cc2c(N3CCN(c4ccccc4)CC3)ncnc2s1	0	1	6	0	·	·
O=C(Cc1ccc(Br)cc1)Nc1ncc([N+](=O)[O-])s1	0	4	-20	-5	·	·
O=c1oc2ccccc2cc1-c1nnc(Nc2ccc(Oc3ccc(Cl)cc3)cc2)s1	0	-13	-5	-1	·	·
O=C(Cc1nc2scc(-c3ccccc3)c2c(=O)[nH]1)N1CCOCC1	0	1	3	11*	0	13
CC(C)(C)c1ccc(C(=O)Nc2ccc(C(=O)Nc3cccc4ccccc34)cc2)cc1	0	1	5	2	·	·
CCc1nnc(SCC(=O)N2c3ccccc3Sc3ccccc32)n1N	0	6	7	2	·	·
CCn1cc(CN2CCCC(CNC(=O)c3ccc(-c4ccccc4)cc3)C2)cn1 (configuration not stated)	0	8	9	6.0*	0	-4
c1nc(NCCCN2CCCCC2)c2[nH]cnc2n1	1	-62	12	1	·	·
N#Cc1cccc(C(=O)NC2CCCC2)c1	0	-3	10	5.2*	3	5
SMILES	FBW7 act	MITF primary	TEAD-YAP inh	GPR151 activ	GPR151 conf act	GPR119 ag
COC(=O)c1ccc(Cl)cc1NC(=O)N(C(C)C)C1CCN(C(C)=O)CC1	0	1	-9	7.0*	2	-1
Cc1c(C(=O)Nc2ccc(Oc3ccccc3)cc2)sc2ncnc(N3CCCCC3C)c12 (configuration not stated)	0	2	7	0	·	·
C[N+](C)(CCCC(=O)c1ccc(C(=O)CCC[N+](C)(C)Cc2ccccc2Cl)cc1)Cc1ccccc1Cl	0	-13	3	5.8*	1	17
NC(=O)N/N=C/c1cccc(C(=O)O)c1O	0	-6	3	1	·	·
COc1ccc(NC(=O)CN2C(=O)C(C)N(c3ccc(C)cc3)C2=O)cc1 (configuration not stated)	0	-2	-3	0	·	·
Cc1cc2nc(SCC(=O)Nc3nccs3)[nH]c2cc1C	0	12	27	0	·	·
C=CCN(C#N)c1nc(OC)nc(N2CCCC2)n1	0	10	-2	14*	1	7
CC(=O)Nc1ccc(NC(=O)c2ccc3nc(-c4ccc(C(=O)NC5CC5)cc4)sc3c2)cc1	0	2	10	11*	0	3
Cc1ccc(NC(=O)c2nn3c(C(F)(F)F)cc(-c4ccco4)nc3c2Cl)cc1	0	-3	3	0	·	·
CCOc1ccc(-c2[nH]nc3c2C(c2ccccc2F)C(C#N)=C(N)O3)c(OCC)c1 (configuration not stated)	0	10	1	7.1*	-1	6
COCCOC(=O)c1c(C)oc2cc(C)c(NS(=O)(=O)c3cccs3)cc12	0	11	21	3	·	·
Cc1cc(NS(=O)(=O)c2ccc3c(c2)OCCN3C)ccc1Br	0	4	5	9.0*	0	-8
O=c1cc(Nc2ccc3c(c2)OCO3)[nH]c(=O)n1-c1ccc(Br)cc1	0	9	4	22*	0	4
COC(=O)CC(NC1CCN(c2ccc(CC(=O)N3CCCC3)cc2)CC1)C(=O)OC (configuration not stated)	0	8	-10	6.1*	1	23
COc1ccccc1NC(=O)C1=C(C)NC(SC)=C(C#N)C1c1ccco1 (configuration not stated)	1	16	-1	0	·	·
COc1ccc(CCNc2ccc(-c3ccc(OC)c(OC)c3)nn2)cc1OC	0	21	7	-1	·	·
CCOC(=O)c1c(-c2ccccc2)oc2c1cc(NS(=O)(=O)c1ccccc1)c1ccccc12	1	-2	14	-1	·	·
O=C(O)c1cccc(S(=O)(=O)Oc2ccccc2F)c1	0	5	-14	-1	·	·
CCCCNC(=O)c1cnn2c(C)c(Cc3ccc(F)cc3)c(C)nc12	0	-4	-3	8.3*	1	14
CC(=O)c1cccc(-c2nc(NC3CC3)c3ncn(C4CCCCC4)c3n2)c1	0	15	-6	9.4*	-1	-7
CCCCCCOc1ccc(C(=O)OCC(=O)c2ccccc2)cc1	0	-4	9	-1	·	·
O=C1CCC(C(=O)Nc2cc(F)cc(F)c2)=NN1	0	-3	9	6.4*	1	6
NC(=O)C1(N2CCCCC2)CCN(S(=O)(=O)c2ccc(Cl)cc2)CC1	0	-2	-9	5.4*	0	3
CCC(C)NC(=O)c1ccc2nc(NC(=O)c3ccc([N+](=O)[O-])cc3)sc2c1 (configuration not stated)	0	13	3	8.8*	0	1

Compound activity as filed in PubChem.
